CYP2C9 act: activators of human CYP2C9. recombinant CYP2C9, luciferin-H conversion, luminescence; hits give high values; factor 1 = untreated enzyme, 0 = blocked. activation factor at 5 µM. actives 1.4% (n = 96,000);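 active means activation factor of 2 or more for CYP2C9 at a 5 µM dose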
Pyk2 oligo antag: Pyk2 (human) oligomerization antagonism; Q14289; Q293 cells, Pyk2 FERM NanoBiT luminescence; hits give low values; z-score (the deposit names both 25 µM and 10 µM); actives 0.83% (n = 99,000); AID 1347419;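 active means Z-score of -3 or lower, scaled per plate to the spread of control and sample wells; inactive means z-score above -3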;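 further: negative z-score means lost luminescence so less FERM oligomerization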
CYP2C19 inh: human CYP2C19 inhibition; P33261; CYP2C19 Supersomes, luciferin-H EGE luminescence, 30 min; inhibition, % at 5 µM; actives 21% (n = 96,000); AID 778;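 active means CYP2C19 inhibition above a set limit at 5 µM in the primary screen, cut at about 50% in these data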
CYP2C9 inh: inhibitors of human CYP2C9 | AID 777 | inhibition, % at 5 µM | P11712 | actives 20% (n = 96,000) | CYP2C9 Supersomes, luciferin-H conversion, luminescence;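 active means blocking of liver enzyme CYP2C9 beyond about 50% at 5 µM, limit read from the data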
CYP2C19 activ: increases human CYP2C19 enzyme activity. P33261. activation factor at 5 µM. recombinant CYP2C19, luciferin-H EGE luminescence; hits give high values; 0 = fully inhibited enzyme, 1 = untreated enzyme. AID 1025. 96,000 tested, under 10 active;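 active means activation factor of at least 2 at 5 µM in the primary screen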
Cav32 inh: blocks human Cav3.2 T-type calcium channel; actives 4% (n = 100,000); AID 449739; B-score at 10 µM; Cav3.2-expressing cells, Fluo-4 calcium fluorescence FDSS; hits give low values;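 active means single-dose well whose peak fluorescence ratio is a statistical outlier from its plate by either plate-standardised score or position-corrected B-score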
Large screens that a line does not name were inactive. Only some compounds are listed: those with a hit (about 27% of all), similar ones and a draw of the others.

CN(C)S(=O)(=O)N1CCc2ccccc2C1	CYP2C9 act 2.4, CYP2C19 inh 65.9
CCCN1Cc2cccc(C(=O)N3CCN(c4cc(Cl)ccc4C)CC3)c2C1=O	CYP2C19 inh 89.4, CYP2C9 inh 95.6 (no result: Pyk2 oligo antag)
CCc1ccccc1S(=O)(=O)Cc1ccc(C(=O)N2CCN(c3ccccn3)CC2)o1	none (no result: Pyk2 oligo antag)
O=C(Nc1ccn(-c2ccccc2)n1)c1ccc(S(=O)(=O)N2CCCCCC2)cc1	CYP2C19 inh 53, Cav32 inh -1.9
Cc1ccc(NC(=O)c2ccc(CN3CCN(C)CC3)cc2)cc1Nc1nccc(-c2cccnc2)n1	none (no result: CYP2C9 act, Pyk2 oligo antag, CYP2C19 inh, CYP2C9 inh, CYP2C19 activ)
O=C(CSCc1ccc(Cl)cc1)NCc1ccc2c(c1)OCO2	CYP2C9 inh 99.8, Cav32 inh -6.11
CC1=C(C(=O)OC(C)C)C(c2cccc(F)c2)N2C(=O)C(C)SC2=N1 (configuration not stated)	CYP2C19 inh 81, CYP2C9 inh 70
c1ccc(-c2noc(-c3cccc4ccccc34)n2)nc1	CYP2C19 inh 64.2
[O-][n+]1c2c(c3c4non(O)c4ccc31)CCCC2	Cav32 inh -6.75
CC1CCCC(C)N1C(=O)CSc1nnnn1Cc1ccccc1 (configuration not stated)	none
CCOC(=O)/C(C(N)=NCCO)=C(/O)c1ccccc1	none
COc1ccc2cc3cc(C(=O)NCc4ccc5c(c4)OCO5)oc3nc2c1	CYP2C9 inh 64.4
Cc1ccccc1-n1c(Cn2c(=O)sc3ccccc32)nnc1SCC(=O)Nc1nccs1	none (no result: CYP2C9 act, Pyk2 oligo antag, CYP2C19 inh, CYP2C9 inh, CYP2C19 activ)
CCc1nnc(NC(=O)CSc2nnc(COc3ccccc3)n2Cc2ccccc2)s1	none (no result: CYP2C9 act, CYP2C19 inh, CYP2C9 inh, CYP2C19 activ)
Cc1cc(C(F)(F)F)nn1CC(=O)NNC(=S)Nc1ccc(F)cc1	none
CCCCN1C(=S)NC[C@@H]1Cc1ccccc1	none (no result: CYP2C9 act, Pyk2 oligo antag, CYP2C19 inh, CYP2C9 inh, CYP2C19 activ)
COc1nn(CC(=O)N2N=C(C(F)F)CC2(O)C(F)F)cc1[N+](=O)[O-] (configuration not stated)	none (no result: CYP2C9 act, CYP2C19 inh, CYP2C9 inh, CYP2C19 activ)
O=C(NC1CC1)C1C2C3C4CC5C3C5C4C12 (configuration not stated)	none
CC(=O)c1cccc(N(C(=O)c2ccco2)C(C(=O)NC2CCCC2)c2ccncc2)c1 (configuration not stated)	none
Cc1sc2nc(C3CC3)nc(SCC(=O)N3CCc4ccccc4C3)c2c1C	CYP2C19 inh 64.6, CYP2C9 inh 84.9 (no result: Cav32 inh)
Cn1c(CNc2nc(-c3ccccc3)cs2)nnc1SCC(=O)OC1CCCCC1	Cav32 inh -6.1 (no result: CYP2C9 act, CYP2C19 inh, CYP2C9 inh, CYP2C19 activ)
CC[C@@H](C)[C@@H](C(=O)N1CCNCC1)n1cc(CCC(=O)O)nn1	none (no result: CYP2C9 act, Pyk2 oligo antag, CYP2C19 inh, CYP2C9 inh, CYP2C19 activ)
N#C/C(=C\c1cn(CCOc2ccccc2)c2ccccc12)C(=O)NCC1CCCO1 (configuration not stated)	CYP2C19 inh 57.7, CYP2C9 inh 92.4, Cav32 inh -4.38
O=C(Nc1ccccc1OC(F)F)c1ccc(Br)o1	none (no result: Cav32 inh)
CN(C)C(CNC(=O)Nc1cccc(Cl)c1)c1cccnc1 (configuration not stated)	CYP2C19 inh 51.1
CCN1CCN(CCn2c(=S)[nH]c3ccccc3c2=O)CC1	none
COc1cc(NC(=O)Cn2nnc(-c3ccncc3)n2)cc(OC)c1	CYP2C19 inh 89.4, CYP2C9 inh 91.7
Cc1cc(N2CCN(C(=O)OC(C)(C)C)CC2)n2ncnc2n1	none
Clc1ccc(COc2ccccn2)c(Cl)c1	CYP2C19 inh 87
O=C(CCSc1nc(-c2ccco2)cc(C(F)(F)F)n1)N1CCN(c2ccccn2)CC1	CYP2C19 inh 86, CYP2C9 inh 86, Cav32 inh -5.5
O=C(NCCc1ccccc1)c1ccc(Br)o1	CYP2C19 inh 51 (no result: Pyk2 oligo antag)
COc1ccc(NC(=O)c2ccc(CN(c3cc(Cl)ccc3C)S(=O)(=O)c3ccccc3)cc2)cc1OC	CYP2C9 inh 65.8
CN(C)S(=O)(=O)c1ccc(-c2cn3ccccc3n2)cc1	CYP2C9 inh 54.0
COCCCNC(=O)Cn1cc(C(=O)c2cccs2)c2ccccc21	none (no result: CYP2C9 act, CYP2C19 inh, CYP2C9 inh, CYP2C19 activ)
CS(=O)(=O)n1nc(-c2ccc(Cl)cc2)nc1SCc1ccccc1	CYP2C19 inh 51, CYP2C9 inh 69
Cc1ccc(CSc2nnc(-c3ccc(NS(=O)(=O)c4ccccc4)cc3)o2)cc1	none (no result: CYP2C9 act, CYP2C19 inh, CYP2C9 inh, CYP2C19 activ, Cav32 inh)
Cc1ccc(CSc2nnc(NC(=O)C3COc4ccccc4O3)s2)cc1 (configuration not stated)	none (no result: Cav32 inh)
COc1ccc(-n2nc(C(=O)NCC(=O)NCc3ccco3)c3ccccc3c2=O)c(OC)c1	CYP2C9 inh 72
COc1ccc(NC(=O)C2CCN(Cc3cnn(-c4ccccc4)c3-n3cccc3)CC2)cc1OC	none
Cc1ccccc1N(CC(=O)NCC1CCCO1)C(=O)C1(C)CC(=O)N=C2C=CC=CN21 (configuration not stated)	none
COc1ccc(C2C(C#N)=C(N)Oc3n[nH]c(C)c32)cc1Cn1nnc2ccccc21 (configuration not stated)	CYP2C9 inh 68
O=C(Nc1c(F)c(F)c(F)c(F)c1F)C1CCCCC1	none
O=C(NCCCn1ccnc1)c1cc(S(=O)(=O)N2CCOCC2)c(Cl)cc1Cl	CYP2C19 inh 72, CYP2C9 inh 96
Cc1nc2ccc(F)cc2cc1C(=O)NC(C)C	none
Cc1ccccc1OCCCCn1cnc2ccccc21	CYP2C19 inh 61
Cc1nnc(SCC(=O)NCc2ccco2)n1-c1ccc(F)cc1	none (no result: CYP2C9 act, CYP2C19 inh, CYP2C9 inh, CYP2C19 activ)
CCCCNC(=O)c1c(CSc2ccc(Cl)cc2)noc1C(=O)NCc1ccccc1	none (no result: CYP2C9 act, Pyk2 oligo antag, CYP2C19 inh, CYP2C9 inh, CYP2C19 activ)
CCN1CCN(C(=O)c2cn(CCOC)c(=O)c3c2c2ccccc2n3C)CC1	none
CC(=O)c1c(C)nc(-c2ccc(Cl)cc2)nc1N=CN(C)C	CYP2C9 inh 51 (no result: Cav32 inh)
Clc1cccc(CSc2nccn2-c2ccccc2)c1	CYP2C19 inh 73
CCOC(=O)c1c2n(c3c(NCc4ccccc4)ncnc13)CCCC2	CYP2C9 inh 77
O=C(c1ccccc1)c1cc(F)c(N2CCOCC2)cc1Cl	CYP2C19 inh 59
COC(=O)C(NC=O)C(O)(Cc1ccccc1)C(F)(F)F (configuration not stated)	CYP2C19 inh 57
Cc1nnc(NC(=O)CSc2ccccn2)s1	none
COC(=O)c1ccc(CSc2nc3c(c(=O)n2-c2ccc(Br)cc2)SCC3)o1	CYP2C19 inh 90, CYP2C9 inh 92
O=C(Cn1nnc(-c2ccncc2)n1)Nc1ccc2c(c1)CCC2	CYP2C19 inh 91.0, CYP2C9 inh 75.1
COc1ccc(C(CCN2CCOCC2)c2c(O)cc(OC)cc2OC)cc1 (configuration not stated)	none (no result: CYP2C9 act, Pyk2 oligo antag, CYP2C19 inh, CYP2C9 inh, CYP2C19 activ)
Brc1ccc(-c2nn3c(Cc4ccccc4)nnc3s2)o1	CYP2C19 inh 68.2
O=C(Nc1ccncc1)c1ccc2c(c1)C(=O)N(C1CCCCC1)C2=O	CYP2C19 inh 76, CYP2C9 inh 92
Cc1cccc(C(C)(C)C)c1OCCn1ccnc1	CYP2C19 inh 98.5, CYP2C9 inh 66.1
O=C(Cn1cccc1C(=O)c1ccccc1)NCc1ccccc1	none
COc1cc2c(C#N)c(N3CCCCC3)nc(N)c2c(N)n1	none
